Results as given in PubChem BioAssay (NCI).
About 83,000 compounds went through this panel and 20% of them were active in at least one assay; those are over-represented in the sample as a whole.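 How to read the values: 0–100, growth inhibition (40 = 60% inhibited); 0, no net growth; -100 to 0, cell death (-40 = 40% of starting cells died; -100 = all dead).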 A number with no mark means an inactive call. Calls of active or inactive are those of the source. How the source made its calls: active means growth percent below 10; inactive means the rest.

Columns and labels:
Test in all cases: NCI-60 one-dose screen, 48 h (100 = growth as untreated, 0 = no growth, -100 = all killed)
Details in all cases: 10 µM unless noted
[1] = system: NCI-H23 lung
[2] = system: NCI-H226 lung
[3] = system: NCI-H322M lung
[4] = system: HOP-62 NSCLC
[5] = system: NCI-H460 lung
[6] = system: HOP-92 NSCLC
[7] = system: NCI-H522 lung
[8] = system: 786-0 renal
[9] = system: COLO 205 colon
[10] = system: A549/ATCC NSCLC

| SMILES | growth [1] | growth [2] | growth [3] | growth [4] | growth [5] | growth [6] | growth [7] | growth [8] | growth [9] | growth [10] |
| --- | --- | --- | --- | --- | --- | --- | --- | --- | --- | --- |
| COc1ccc(C(=O)CCC(=O)O)cc1 | 89.4% | 93.3% | 97.3% | 104% | 101% | 105% | 102% | 103% | 101% |  |
| CC(=O)Nc1ccc2nc3ccc(NC(C)=O)cc3[n+](-c3ccccc3)c2c1 | 104% | 127% | 109% | 103% | 108% | 136% | 88% | 102% | 109% |  |
| C=C(C)[C@@H]1CC[C@]2(C(=O)N3CCN(C)CC3)CC[C@]3(C)[C@H](CC[C@@H]4[C@@]5(C)C/C(=C/c6ccncc6)[C@H](O)C(C)(C)[C@@H]5CC[C@]43C)[C@@H]12 | 4.32% [100 µM] (active) | -51% [100 µM] (active) | -27% [100 µM] (active) | -38.6% [100 µM] (active) | -67.4% [100 µM] (active) | -39.3% [100 µM] (active) | -46.3% [100 µM] (active) | -90.8% [100 µM] (active) | -74.8% [100 µM] (active) |  |
| O=C1CC(c2ccc3c(c2)OCO3)Nc2ccccc21 (configuration not stated) | 40.2% | 65.3% | 51.3% | 24.2% | 10.5% | 20.5% | 19.8% | 42.2% | -16.4% (active) |  |
| CCCCOC(=O)c1c(C)[nH]c(/C=C2\N=C(c3ccc[nH]3)C=C2OC)c1C | -11.3% (active) | -0.091% (active) | -10.5% (active) | 2.13% (active) | 6.62% (active) | -17% (active) | -41.3% (active) | -32.6% (active) | -29.2% (active) |  |
| COc1ccc(-c2cc(-c3ccccc3)nc(NCCNc3ccnc4cc(Cl)ccc34)n2)cc1 | -77.2% (active) | -37.9% (active) | -81% (active) | -83.8% (active) | -60% (active) | -77.4% (active) | -61.9% (active) | -81.7% (active) | -80.8% (active) |  |
| COc1cc(C)cc2oc3oc(=O)c(C(=O)c4cc5cc(Br)ccc5o4)cc3c(=O)c12 | 107% | 96.7% | 97.3% | 104% | 107% | 102% | 101% | 110% |  |  |
| CCOc1cc(NC(=O)c2ccccc2)c(OCC)cc1N | 102% | 106% | 141% | 102% | 114% | 104% | 98.3% | 110% | 116% |  |
| O=C(Nc1cc(-c2cccnc2)nc(NCCCN2CCOCC2)n1)c1cc(Br)cc(C(F)(F)F)c1 | 80.9% | 73.8% | 58.2% | 69.4% | 56% | 34.6% | 60.2% | 51.8% | 1.11% (active) |  |
| CC[C@@](C)(NC(=O)[C@H](C)NC(=O)CCNC(=O)C(C)(C)NC(=O)[C@H](C)NC(=O)[C@@H]1CCCN1C(=O)[C@@](C)(CC)NC(=O)[C@H](Cc1ccccc1)NC(=O)C1CCCN1C(=O)C(C)(C)NC(=O)C1CCCN1C(=O)C(C)(C)NC(C)=O)C(=O)NCCC(=O)N[C@@H](CC(C)C)C(=O)NC(C)(C)C(=O)NCCC(=O)N[C@@H](CC(C)C)C(=O)NC(C)(C)C(=O)NC(C)(C)C(=O)N[C@@H](CC(C)C)C(=O)NCCC(=O)NCO (some centres not stated) | -89.5% (active) | -97% (active) | -87.9% (active) | -92% (active) | -78.1% (active) | -94.7% (active) | -84.2% (active) | -94.6% (active) | -87.9% (active) |  |
| O=C(Oc1ccc(Cl)cc1[N+](=O)[O-])Oc1ccc(Cl)cc1[N+](=O)[O-] | 105% | 117% | 122% | 113% | 111% | 93.4% | 104% | 119% | 122% |  |
| C[C@]12CCc3nc(Nc4ccccc4)sc3C1=CC[C@@H]1[C@@H]2CC[C@]2(C)/C(=N/NC(N)=S)CC[C@@H]12 | 59.7% | 15.6% | 81.9% | 68.2% | 70.3% |  | 32.5% | -49.8% (active) | 58.1% | 43.1% |
| CCOC(=O)COc1c(C)cc(SSc2cc(C)c(OCC(=O)OCC)c(C)c2)cc1C | 103% | 111% | 105% | 109% | 102% |  | 73.8% | 114% | 111% | 80.2% |
| C=C(C)[C@@H]1CC[C@]2(C(=O)NCCCCCCN(CCCN)CCCN)CC[C@]3(C)[C@H](CC[C@@H]4[C@@]5(C)CC[C@H](OCCCN)C(C)(C)[C@@H]5CC[C@]43C)[C@@H]12 | 77.4% [100 µM] |  | 80.7% [100 µM] | 93.2% [100 µM] | -16.2% [100 µM] (active) | 76.1% [100 µM] | 88.8% [100 µM] | 61.9% [100 µM] |  | 46.2% [100 µM] |
| NC1=NC(=O)NC1(c1ccccc1)c1ccccc1 | 91.9% | 99% | 99.2% | 95.6% | 108% |  | 95.1% | 135% | 103% | 93.3% |
| COc1ccc(C(C(=O)O)c2ccc(OC)cc2)cc1 | 113% | 104% | 121% | 112% | 117% |  | 106% | 107% | 117% | 116% |
| Cc1ccc(NC(=S)/N=c2/n(-c3ccccc3)nc3n2CCN3C2=NCCN2)cc1 | 104% | 92.3% | 103% | 92.7% | 104% |  | 96.7% | 53.5% | 106% | 106% |
| N#C/C(C(=O)c1ccccc1)=C1/C(=O)Nc2ccc(Br)cc21 | 94.4% | 96.6% | 101% | 84.1% | 105% |  | 99.1% | 101% | 113% | 104% |
| CC1Cc2c(ncnc2-n2cnc3ccccc32)N(C)c2ccccc21 (configuration not stated) | 48.5% | 58.6% | 63.7% | 32.3% | 18.7% |  | 20% | 39.2% | 20.9% |  |
| COc1ccc2c(c1)c(-c1noc(-c3cn(C)c4ncc(F)cc34)n1)cn2C | 75.4% | 108% | 57% | 55.7% | 18.5% |  | 79% | 50.8% |  | 21.5% |
| Nc1ccc(Cl)c([N+](=O)[O-])c1 | 111% | 101% | 106% | 101% | 104% |  | 87.5% | 107% | 107% | 97.7% |
| CC(C)C1=NOC(=O)C1=Cc1cn(-c2cccnc2)nc1-c1ccccc1 | 107% | 106% | 100% | 100% | 103% |  | 82.7% | 82.2% | 107% | 94.8% |
| O=c1[nH]cnc2c1ccn2C1OC(CO)C(O)C1O (configuration not stated) | 81.4% | 75.1% | 64.6% | 76.5% | 49.4% |  | 61% | 58.9% | 66.8% | 84.4% |
| CCOc1cccc2c(NC(C)CCCN(CC)CC)c(C)cnc12 (configuration not stated) | 110% | 103% | 91.8% | 98.9% | 110% |  | 94.7% | 103% | 77.1% | 91.4% |
| CN(C)c1ccc(N=Nc2ccc3ccccc3c2)cc1 | 91.5% | 79.9% | 89.6% | 110% | 87.5% |  | 71.7% | 122% | 73.7% | 92% |
| CC[C@]1(O)CC2CN(CCc3c([nH]c4ccccc34)[C@@](C(=O)OC)(c3cc4c(cc3OC)N(C=O)[C@H]3[C@@](O)(C(=O)OC)[C@H](OC(C)=O)[C@]5(CC)C=CCN6CC[C@]43[C@@H]65)C2)C1 (some centres not stated) | 21.5% | 2.28% (active) | 59.8% | 16.9% | 3.19% (active) |  | -21.5% (active) | 16.8% |  | 16.7% |
| COc1cc2c(c(OC)c1OC)-c1cc(I)c(O)cc1[C@@H](NC(C)=O)CC2 | 48.8% | 5.87% (active) | 70.3% | 42% | 3.02% (active) |  | -12.2% (active) | 29.7% | -64% (active) | 14.9% |
| CCn1cc(-c2cc(-c3ccc(Cl)cc3)nc(N)n2)c(-c2ccc(Br)cc2)n1 | 79.4% | 86.1% | 92.6% | 74.7% | 95.4% |  | 48.7% | 89.4% | 85.7% | 64.7% |
